Results published in article PMC6212790, “How bacterial xenogeneic silencer rok distinguishes foreign from self DNA in its resident genome”.
Whole data set: some 33,000 sequences, median “e-score” near -0.038, cut for the highest 2% near 0.33. The sample as a whole holds a higher share of the highest values than the screen did.

target: T1, GST-Rok-C97-191 (Bacillus subtilis subsp. subtilis str. …, UniProt O34857 97-191); test: protein binding microarray; Rok is a gene silencer of Bacillus subtilis; high values mean tight binding; details: protein: recombinant; tags: GST (pTH5325, pDEST15-Magic modified); dsDNA, one strand shown
T1 sequence: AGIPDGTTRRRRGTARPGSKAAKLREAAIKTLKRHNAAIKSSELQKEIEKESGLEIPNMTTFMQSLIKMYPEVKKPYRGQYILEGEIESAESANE
Method in brief: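 Every oligonucleotide joins a 25-mer constant primer to a 35-mer variable part drawn from a de Bruijn sequence of order 10, so each non-palindromic 8-mer appears at least 32 times and each palindromic 8-mer 16 times. The preference for every 8-mer is reported as a unitless, rank-based enrichment score (E-score). This score spans 0.5 for the most favored 8-mer to −0.5 for the most disfavored.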

Sequence | binding signal
ACAGGCGT | -0.077 E-score
AATTACTC | 0.255 E-score
ATAGCTAC | 0.31 E-score
TCGGGCCA | -0.12 E-score
TCGCCCAA | -0.12 E-score
GTAGCTAA | 0.346 E-score
CAACTACG | 0.113 E-score
GTAGTTAA | 0.405 E-score
TATCTACA | 0.361 E-score
GTAATAAC | 0.0936 E-score
ATGCAAGC | -0.0317 E-score
AACTGAAC | 0.106 E-score
GACTAAAA | 0.144 E-score
AATCTAAG | 0.234 E-score
AAAGGTAG | 0.316 E-score
AACGGGCT | -0.138 E-score
GAATTACA | 0.275 E-score
ATTACTAA | 0.326 E-score
ACTTTCTA | 0.386 E-score
CGTAGTAA | 0.205 E-score
AGTTTGTA | 0.367 E-score
AATTTCAG | 0.153 E-score

Sequence | binding signal
CAGCCCAG | -0.136 E-score
AGTCAAAG | -0.141 E-score
TCTAGTAA | 0.265 E-score
TGAAAGCA | 0.0344 E-score
CAGATACA | 0.146 E-score
AATTATAT | 0.398 E-score
GTACCAAC | 0.0505 E-score
TTGTAAAA | 0.265 E-score
GGTAATTA | 0.395 E-score
ACTTTCGC | 0.0461 E-score
AAGGTAGT | 0.33 E-score
CCTAGAAA | 0.16 E-score
ACACTGGT | 0.0216 E-score
AAACTGGG | -0.197 E-score
ATATATGG | 0.279 E-score
ACATACGC | -0.0272 E-score
AATAGAAC | 0.151 E-score
CATCCAAC | -0.0608 E-score
CTATCGTA | 0.357 E-score
CAAGTATA | 0.251 E-score
GCTATACA | 0.176 E-score
AAATTATC | 0.364 E-score

Sequence | binding signal
AACTACTG | 0.424 E-score
CTGCAACA | 0.0545 E-score
ATATACCC | 0.127 E-score
ACGTTTCC | -0.131 E-score
CGTTTACC | -0.0458 E-score
CAGACGGA | -0.1 E-score
GATAAATA | 0.323 E-score
CACCTCGC | -0.148 E-score
ATTCTATA | 0.224 E-score
ATTACTGC | 0.11 E-score
AAATTATA | 0.389 E-score
CAGTTTCA | -0.125 E-score
AATACATA | 0.308 E-score
GTTCCTGA | -0.0326 E-score
GACAGGGA | -0.0489 E-score
AGGTTGCG | -0.0431 E-score
GAAAGCTC | -0.157 E-score
AGCTACGA | 0.191 E-score
ACGCGGAA | -0.0676 E-score
ATAGTTAA | 0.327 E-score
GACCGGAA | -0.0227 E-score
CAGCTACA | 0.0422 E-score

Sequence | binding signal
ATTTACTA | 0.439 E-score
GCGCCGGA | -0.0972 E-score
ATGTCCAC | -0.0386 E-score
AGTAGTTA | 0.424 E-score
GGAATCAC | -0.0168 E-score
GTACTGTA | 0.219 E-score
CTAAATTA | 0.141 E-score
CTAGTACC | 0.244 E-score
TACTAGAA | 0.348 E-score
CCAGGCCG | -0.0324 E-score
ACACCTGC | -0.197 E-score
ACTCTACA | 0.108 E-score
CGGTAGAG | -0.0194 E-score
AACAGCTC | 0.087 E-score
CCAATATA | 0.323 E-score
CCCATATC | -0.0677 E-score
GAATAAGA | 0.0835 E-score
GACTAGGA | -0.0139 E-score
GTAGTTTA | 0.423 E-score
GGGAAATA | 0.229 E-score
CTGGTAGC | -0.00597 E-score
GTGCAAAA | 0.0465 E-score

Sequence | binding signal
TCGACTAA | 0.0796 E-score
CCGCCTAG | -0.149 E-score
ATCTAGTG | 0.364 E-score
GTAAACGA | -0.119 E-score
CCTTATTA | 0.0213 E-score
ATACTACG | 0.273 E-score
TGCTAGAA | 0.364 E-score
CTTTCTCA | -0.12 E-score
ATGTTTAC | 0.00161 E-score
CTCTATTC | -0.103 E-score
GACCCAAC | -0.142 E-score
ACGGAAAG | -0.117 E-score
ATAGATAC | 0.357 E-score
CATGTACC | 0.227 E-score
GAAGCTGA | 0.014 E-score
ATAAGAAG | 0.0784 E-score
ATTTTACC | 0.322 E-score
ATTCGCCC | -0.192 E-score
GGCTAGAA | -0.162 E-score
GGTCGACA | -0.101 E-score
GTCATCAA | -0.132 E-score
